In the library only some 21% were active in any assay of this set; here they are far more common.
HCV inhibitor: blocks hepatitis C virus; Potency, µM (doses to about 41.8 µM), for the others: at the highest dose activity change, negative = inhibition, hits mostly inhibitors; Huh7.5.1 HCVcc-Cre infection, luciferase reporter, 44 h; 3.4% of 340,000 active; AID 651820; note: potency is the fitted concentration of half-maximal effect; % is set by controls: 0 for no effect and ±100 for the full control effect
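Luciferase read-out (15 sec integration) after a 15 min room-temperature substrate step quantifies HCVcc-Cre infection. Cells, 1,000 per well, had compound added 4 h post-plating, then virus at ~0.5 moi, and were cultured 44 h.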
Pf growth 48h: inhibits P. falciparum growth in the first generation, 48 h | 5.9% of 310,000 active | P. falciparum luciferase growth in erythrocytes, 48 h | Potency, µM (highest dose often 28.7 µM), for inactives: top-dose activity change, negative = inhibition, usual class: inhibitors; note: potency is the fitted concentration of half-maximal effect; % is set by controls: 0 for no effect and ±100 for the full control effect
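Luminescence readout; reporter = integrated firefly luciferase in P. falciparum. RBC culture at 2% hematocrit, 0.1% parasitemia final, 37 C/5% CO2; decreased signal taken as growth inhibition.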
HCMV antiviral: human cytomegalovirus inhibition. HFF cells, HCMV-luciferase reporter, 72 h; hits give low values. activity change, negative = inhibition, % at 57.5 µM. 4.5% of 410,000 active. AID 1259415; in the data active = activity change below about -60%; inconclusive = no clear call, values can overlap the other calls; inactive = above about -39%; note: % is set by controls: 0 for no effect and ±100 for the full control effect
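Luciferase read-out from HCMV-luciferase-infected HFFs (MOI 1 PFU/cell) 72 h post infection at 37C; compounds added after 16 h cell attachment; activity normalized between buffer-only basal and Salinomycin (10uM) inhibitor controls.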
Shiga inhibitor: blocks Shiga toxin action in Vero cells; 9.2% of 290,000 active; Vero cells, Shiga toxin protein synthesis inhibition reporter; inhibition, % at 38.7 µM; in the data active = inhibition mostly above about 28%, no sharp cut-off; inactive = mostly below about 43%; note: 0% is about no effect
Cycloheximide cs: counter-screen hit for Shiga toxin inhibitors, cycloheximide; max response, %; 12% of 300,000 active; cell reporter, cycloheximide protein synthesis inhibition counterscreen; in the data active = max response mostly above about 13%, no sharp cut-off; inactive = mostly below about 14%; note: read at 38.3 µM for the half of the compounds with a filed dose; 0% is about no effect
Pf growth 96h: inhibits malaria parasite growth, 96 h. Potency, µM (top dose mostly 28.7 µM), inactives show top-dose activity change, negative = inhibition, most hits filed as inhibitors. P. falciparum luciferase reporter growth, 96 h. 6.9% of 320,000 active. AID 504834; note: potency is the fitted concentration of half-maximal effect; % is set by controls: 0 for no effect and ±100 for the full control effect
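Readout is luminescence from an integrated firefly luciferase in P. falciparum. Red cells, 2% hematocrit and 0.05% parasitemia final, were cultured with compound through two parasite generations (96 hours) at 37 C, 5% CO2.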
* marks the source's active call; other numbers are inactive results; ? = inconclusive; . = no result shown; + = active, no number; ! = not confirmed by another sample; [ ] = remark or other dose. Unless noted, calls come from the whole dose curve; as a rule, active = well fitted inhibition curve with a large enough effect; inconclusive = small, poorly fitted or top-dose-only effect, or another doubt; inactive = no such curve, though single readings can be large or run the other way.

SMILES | HCV inhibitor | Pf growth 48h | HCMV antiviral | Shiga inhibitor | Cycloheximide cs | Pf growth 96h
CN(C)c1cc[n+](CC(O)C[n+]2ccc(N(C)C)cc2)cc1 | 25% | 9.3µM* | -31 | . | . | 4.7µM*
COc1ccc(CCNC(=O)CCCCn2c(=O)c3ccccc3n(Cc3ccccc3Cl)c2=O)cc1OC | . | . | 12 | . | . | .
COCCn1c(=O)[nH]c(=O)c2c1nc(-c1ccc(-c3ccc(Cl)cc3[N+](=O)[O-])o1)n2Cc1ccccc1 | 10µM* | 4.7µM* | 181 | -3 | -2 | 4.1µM*
COc1ccccc1N(Cc1cc2ccc(C)cc2[nH]c1=O)C(C)=O | 9% | 5% | -15 | -19 | -2 | ?
CCOc1ccc(C(=O)NCC(=O)N2CCCC2)cc1 | 21% | 11% | 41 | 50* | 18 | 49%
O=C(CSc1nnc(-c2cccnc2)n1Cc1ccccc1)N1CCOCC1 | -29% | 18% | 34 | -10 | 2 | 1.9µM*
COc1ccc(C2C(C(=O)Nc3cc(C)on3)c3ccccc3C(=O)N2C)cc1 (stereo not given) | 2% | ? | 10 | -2 | -2 | -8%
O=C(Cn1c(=O)c2cccn2c2cccnc21)NCc1ccccc1F | . | . | 24 | . | . | .
O=c1c2ccccc2c(-c2ccccc2)nn1Cc1c(Cl)cccc1Cl | -20% | ? | -12 | -6 | -2 | ?
CCOC(=O)/C(=N\Nc1ccccc1)N1CC1 | -7% | 0% | -30 | 63 | 19* | 11%
COc1cccc(CNC(=O)c2cnc3c(-c4ccc(F)cc4)c(C)nn3c2C)c1 | . | . | 17 | . | . | .
CCn1c(CN2CCCCC2)nc2cc(NC(=O)c3cccc([N+](=O)[O-])c3)ccc21 | . | . | -29 | . | . | .
N#CCCn1cc(C(=O)Nc2cccc(C(=O)O)c2)c(-c2ccc(Cl)cc2)n1 | 9% | 8% | 15 | -13 | 2 | ?
COc1ccc(C(=O)OCC(=O)NCCN2C(=O)CSC2=O)cc1 | 0% | 2% | ? | -9 | -2 | 58%
CCOC(=O)c1c(-c2ccc(OC)cc2)csc1NC(=O)CCN1CCOCC1 | ? | 12µM* | -26 | -10 | 1 | 5.9µM*
Cc1cnc(C(=O)Nc2nnc(C)s2)cn1 | -7% | 23% | 15 | 9 | -2 | 3%
CC1CCCN(C(=O)CSc2cnc3ccccc3n2)C1 (stereo not given) | -14% | . | 99 | 111* | 58* | 101%
O=C(OCC(=O)N1CCc2ccccc21)c1c2c(nc3ccccc13)CCCCC2 | 2.8µM* | 4.7µM* | ? | + | 20* | -88%
COc1ccccc1/C=N/NC(=O)c1ccc(C)nc1 | -4% | 3% | 23 | -9 | 9 | ?
CNC(=O)c1cccnc1Nc1cccc(C(F)(F)F)c1 | 10µM* | 45% | 14 | 11 | 27* | 77%
Cc1noc(C)c1C(=O)Nc1ccc2ccccc2c1 | 13% | 18% | 21 | 34 | 21* | ?
c1ccc2nc3c(nc2c1)sc1nc2ccccc2n13 | 7% | 19% | . | 7 | -5 | 11%
CCOc1ccccc1OCC(=O)NCc1ccco1 | 8% | -6% | 32 | -9 | -4 | ?
Cc1[nH]n(-c2ccccc2)c(=O)c1C(=O)Nc1ccccc1 | 1% | 45% | -15 | 31 | 16* | 4%
CCCC(C(=O)Nc1ccc(S(=O)(=O)N2CCCC2)cc1)c1ccccc1 (stereo not given) | -18% | 10µM* | -35 | . | . | ?
SMILES | HCV inhibitor | Pf growth 48h | HCMV antiviral | Shiga inhibitor | Cycloheximide cs | Pf growth 96h
Cc1cc(N2CCN(C)CC2)nc2ccc(NC(=O)Nc3ccc(Cl)cc3)cc12 | . | . | 11 | . | . | .
CCn1c2ccccc2c2cc(NC(=O)C(C)OC(=O)c3ccc(NC(=O)CC#N)cc3)ccc21 (stereo not given) | ? | 12µM* | ? | . | . | ?
CC1CCCC(NC(=O)C2CCN(C(=O)Nc3ccccc3)CC2)C1C (stereo not given) | 9% | -13% | -10 | . | . | 3%
CO[C@H]1C=CO[C@@]2(C)Oc3c(C)c(O)c4c(O)c(c5c(c4c3C2=O)NC2(CCN(CC(C)C)CC2)N=5)=NC(=O)C(C)=CC=C[C@H](C)[C@H](O)[C@@H](C)[C@@H](O)[C@@H](C)[C@H](OC(C)=O)[C@@H]1C | . | . | . | -1 | 6 | .
O=C(Nc1ccc(N2CCN(C(=O)c3ccco3)CC2)cc1)c1ccco1 | 5% | -9% | -31 | 43 | 12* | ?
C=CCn1cccc(C(=O)Nc2ccc(Cl)cc2)c1=O | 11µM* | 88% | 13 | 64* | 36* | 111%
Cc1ccc(S(=O)(=O)N2[C@@H](c3ccccc3F)C(C(=O)O)=CC[C@H]2c2ccc(Cl)c(Cl)c2)cc1 | 6% | ? | -18 | . | . | 12µM*
CN1CCN(c2ccc(-c3cccc4nccn34)cn2)CC1 | . | . | 62 | . | . | .
COc1cccc(CNC2CCCCCCC2)c1OC | 2% | 0% | 30 | -3 | -1 | -12%
c1ccc(NCc2ccncc2)cc1 | 11% | 49% | 43 | 3 | 1 | ?
COc1cnc(-c2ccccn2)nc1Sc1ccccc1 | 6.3µM* | 13µM* | -100* | 37 | 6 | ?
CC(=O)Nc1ccc(NC(=O)C2CCN(c3ccc(C(F)(F)F)cn3)CC2)cc1 | 13µM* | -7% | -67* | -23 | 6 | 26%
COc1cccc(-c2csc(NC(=O)Nc3ccccc3)n2)c1 | 11µM* | 9%[0.00184 µM] | ? | 57* | 14* | ?
CCCn1c(/N=C/c2ccccc2O)nc2ccccc21 | 11% | 43% | 4 | -12 | -1 | ?
C=CCn1cccc(C(=O)Nc2ccc(C)c(Cl)c2)c1=O | -19% | 32% | 73 | 23 | 13 | 50%
NC(=O)c1ccccc1N/C=C/C(=O)c1ccccc1 | ? | 258% | 117 | 56* | 47* | 0%
COc1ccc(C2=NN(C(=O)c3ccco3)C(c3cccs3)C2)cc1OC (stereo not given) | . | . | 62 | . | . | .
Nc1ccccc1S(=O)(=O)NCCCCc1ccccc1 | -5% | 34% | -100* | 6 | -1 | 3%
COc1ccccc1CCNS(=O)(=O)c1cc2c3c(c1)CCN3C(=O)CC2 | ? | ? | -1 | . | . | -14%
Cc1cc([N+](=O)[O-])nn1CC(=O)Nc1nc2ccccc2s1 | 1% | 11% | 35 | 10 | 5 | -1%
COc1cc(NC(=O)Cn2nc(C(F)(F)F)c3c2CCCC3)cc(OC)c1OC | ? | 10µM* | -26 | -22 | -3 | .
NC(=S)N/N=C/C=C/c1ccccc1 | -12% | ? | -33 | -3 | 10 | ?
COC(=O)CSc1nnc(CNC(=O)c2ccc(S(=O)(=O)N3CCCCC3)cc2)n1C | 8% | 6% | 4 | -19 | -3 | 1.5µM*
